Measurements from PubChem BioAssay AID588453 (National Center for Advancing Translational Sciences (NCATS), 2011).
Among all 390,000 compounds or so, about 4,000 (1%) were called active. Another 4% or so got no clear call; they are omitted. The list comes from a sample in which actives are over-represented; it also holds similar structures and randomly drawn compounds. Unmarked numbers belong to inactive results. Calls come from the whole dose curve; as a rule, active = well fitted inhibition curve with a large enough effect; inconclusive = small, poorly fitted or top-dose-only effect; inactive = no such curve, though single readings can be large or run the other way.

molecular target: Thioredoxin reductase 1, cytoplasmic (Rattus norvegicus) (UniProt O89049); assay: qHTS Assay for Inhibitors of Mammalian Selenoprotein Thioredoxin Reductase 1 (TrxR1): qHTS; conditions: recombinant rTrxR1, NADPH fluorescence consumption, selenite substrate; series mostly up to 114 µM; activity change, negative = inhibition: at the top concentration; note: nearly all actives have a fitted effect of over 65% in size
Sequence (O89049 whole entry, looked up): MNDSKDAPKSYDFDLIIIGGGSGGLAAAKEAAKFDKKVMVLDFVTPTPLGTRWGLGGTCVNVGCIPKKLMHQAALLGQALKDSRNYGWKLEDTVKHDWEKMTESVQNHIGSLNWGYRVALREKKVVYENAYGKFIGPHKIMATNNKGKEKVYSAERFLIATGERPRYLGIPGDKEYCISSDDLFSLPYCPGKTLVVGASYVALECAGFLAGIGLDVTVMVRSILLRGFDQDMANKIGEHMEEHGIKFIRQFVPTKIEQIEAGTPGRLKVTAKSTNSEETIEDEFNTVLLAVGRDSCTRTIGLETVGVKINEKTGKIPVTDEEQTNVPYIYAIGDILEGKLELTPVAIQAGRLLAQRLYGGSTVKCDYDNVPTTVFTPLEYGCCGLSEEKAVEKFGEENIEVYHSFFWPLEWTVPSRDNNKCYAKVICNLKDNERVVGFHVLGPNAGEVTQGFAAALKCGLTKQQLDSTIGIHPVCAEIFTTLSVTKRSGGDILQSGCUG
Outline: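 Rat TrxR1 (90 nM in the dispensed reagent) was pre-reduced with 400 uM NADPH for 5 min at room temperature, then incubated with compound for 15 min. After 400 uM selenite was added, NADPH fluorescence (Ex 340/Em 450 nm) was followed for 8 min.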
% is set by controls: 0 for no effect and ±100 for the full control effect; potency is the fitted concentration of half-maximal effect.

Compound	activity change, negative = inhibition	Potency
CCCS(=O)(=O)c1ncc(Cl)c(C(=O)Nc2scc(-c3ccccc3)c2C(=O)OCC)n1	–	4.47 µM (active)
COc1cccc(CNC(=O)c2ccc3c(Cl)c4c(nc3c2)CCCC4)c1	39.5%	–
CC(C)c1ccc(S(=O)(=O)Nc2ccc(O)c(Sc3nc4ccccc4s3)c2)cc1	-12.7%	–
O=C(NCCc1ccccc1)c1ccc2c(c1)N(Cc1ccccc1)C(=O)c1ccccc1S2(=O)=O	23.8%	–
COc1cc(Cl)c(C)cc1NC(=O)CCc1nc2cccnc2n1Cc1cccs1	10.8%	–
Fc1ccc(-c2ccc(-c3nn4c(-c5ccco5)nnc4s3)o2)cc1	–	35.5 µM (active)
COc1ccc(C(CCN2CCOCC2)c2c(OC)cc(OC)c3c2OC(=O)CC3c2ccc(OC)cc2)cc1 (configuration not stated)	19.8% [at 57.1 µM]	–
COc1ccc(Cn2c(=O)n(-c3ccccc3C)c(=O)c3c4c(sc32)CN(C(C)=O)CC4)cc1	2.71%	–
O=C(COc1ccccc1Cl)Nc1ccc2nc(SCC(=O)N3CCCC3)sc2c1	25.8%	–
Cc1ccc(C)n1-c1ccncc1	-10.9%	–
CCOc1ccccc1NC(=O)C1CCCN(S(=O)(=O)c2cn(C)cn2)C1 (configuration not stated)	13.5% [at 57.1 µM]	–
Cn1nnnc1SCC(=O)Nc1sccc1C(N)=O	13.4% [at 11.4 µM]	–
COC(=O)C1=C(C)N(c2ccc(Br)cc2)C(=O)/C1=C\c1ccco1	–	50.1 µM (active)
Cc1cccc(S(=O)(=O)c2cn(Cc3ccccc3)c3cc(N4CCOCC4)c(F)cc3c2=O)c1	17.5%	–
OC(Cc1ccc2ccccc2n1)c1ccc(Cl)c(Cl)c1 (configuration not stated)	24.6% [at 0.0914 µM]	–
O=S(=O)(Nc1ccc2nc(-c3ccco3)[nH]c2c1)c1ccccc1	–	56.2 µM (active)
CC(C)CNC(=S)NNC(=O)c1nn(C)cc1Cl	-12.6% [at 57.1 µM]	–
CCC(=O)N1CCc2cc(S(=O)(=O)NC(C(=O)NCCc3ccc(C)cc3)C(C)C)ccc21 (configuration not stated)	19%	–
CC(C)S(=O)(=O)c1oc(-c2ccc(F)cc2)nc1S(=O)(=O)c1ccc(F)cc1	–	1 µM (active)
CC(/C=C/c1ccccc1)=N\NC(=O)C1CC1(C)c1ccccc1 (configuration not stated)	12.3%	–
O=[N+]([O-])c1cc(S(=O)(=O)CCCN2CCOCC2)ccc1F	–	11.2 µM (active)
CCc1ccccc1NS(=O)(=O)c1ccc2nc(-c3ccccc3)[nH]c2c1	10.8%	–
Fc1cccc(-n2ncc3c2ncn2nc(-c4ccccc4Cl)nc32)c1	34.7%	–
CC1(C)C=Cc2c(ccc(C(=O)/C=C/c3ccccc3)c2O)O1	6.58%	–

Compound	activity change, negative = inhibition	Potency
C[C@@H]1NC(=O)c2cc([N+](=O)[O-])cc(F)c2NCCC[C@@H](C(N)=O)NC(=O)[C@H](CC(N)=O)NC1=O	–	inactive
Cc1ccc(Cl)cc1N(C)C(=O)C1CCCN(c2ncnc3onc(-c4ccc(F)cc4)c23)C1 (configuration not stated)	19.6%	–
COc1cc(C(=O)N(Cc2ccc(C(C)C)cc2)C2CCS(=O)(=O)C2)cc(OC)c1OC (configuration not stated)	1.01%	–
CCOc1ccc(CNC(=O)c2ccc3nc(CC)c(CC)nc3c2)cc1OC	15.6% [at 57.1 µM]	–
O=[N+]([O-])c1ccc(N/N=C2/CCCCC2c2ccccn2)c([N+](=O)[O-])c1 (configuration not stated)	–	3.55 µM (active)
CN(C(=N)N)c1ccc(/C=C2\C=Cc3ccccc32)cc1	-2.12%	–
CC(C)(C)c1ccc(S(=O)(=O)Nc2ccc(O)c(Sc3nc4ccccc4s3)c2)cc1	13.8%	–
Cc1cccc(NC(=O)CN2CCCN(S(=O)(=O)c3ccc(Br)s3)CC2)c1	–	12.6 µM (active)
O=C(Nc1ccc(Br)cc1)c1ccc(Br)c(S(=O)(=O)NCc2ccccc2)c1	13.6% [at 57.1 µM]	–
COc1ccc(CC(=O)NCc2nnc(SCC(=O)Nc3nccs3)n2C)cc1	9.52%	–
COc1ccc(C=C(C#N)C#N)c(CSc2ccccn2)c1	–	11.2 µM (active)
CCOC(=O)c1ccc(NC2=CC(c3ccc(OCC)cc3)N(c3ccc(C(=O)OCC)cc3)C2=O)cc1 (configuration not stated)	6.64%	–
COC(=O)c1ccccc1NC(=S)NC(=O)c1ccccc1F	–	25.1 µM (active)
Cc1ccc(-c2nc(CS(=O)CC(=O)N3CCN(c4ncccn4)CC3)c(C)o2)cc1 (configuration not stated)	–	10 µM (active)
COc1cccc(CNC(=O)C(=O)NCC(c2cccs2)S(=O)(=O)c2ccccc2)c1 (configuration not stated)	14.7% [at 57.1 µM]	–
COC(=O)c1sc(NC(=O)COC(=O)C2CCC2)c(C(=O)OC)c1C	1.57%	–
CCc1nn(CC(=O)Nc2cc(C)cc(C)c2)c(=O)c2cc3sccc3n12	11.6%	–
O=C(CSc1nnc(-c2ccco2)n1CC1CCCO1)c1ccccc1 (configuration not stated)	–	44.7 µM (active)
O=S(=O)(Nc1ccc2nc(-c3cccc(Cl)c3)oc2c1)c1ccccc1	26.9%	–
CCN(CC(=O)Nc1ccccc1OC)C(=O)Cn1cnc2ccccc2c1=O	5.31% [at 57.1 µM]	–
Clc1ccccc1CSc1nncn2c1cc1occc12	16.1%	–
Cc1ccc(S(=O)(=O)CCC(=O)OCc2ccccc2)cc1	22.7%	–
O=[N+]([O-])c1cc(-c2nc(-c3ccccc3)no2)ccc1NCc1ccco1	17.5%	–
O=C(CSc1ccc(-c2ccco2)nn1)Nc1cccc(F)c1	–	25.1 µM (active)

Compound	activity change, negative = inhibition	Potency
Fc1cc(Br)ccc1NC(=S)Nc1cccnc1	–	50.1 µM (active)
CCCC(NC(=O)c1ccco1)c1nc2ccccc2[nH]1 (configuration not stated)	-19%	–
O=C(Nc1ccccc1Cl)N1CCC(CN2CCCC2)CC1	-6.79%	–
Cc1ccc(C(=O)COC(=O)C(Cc2c[nH]c3ccccc23)NC(=O)c2ccc(Br)cc2)cc1 (configuration not stated)	33.8% [at 57.1 µM]	–
COc1ccc(N2C(=O)CSC23C(=O)N(Cc2cccc(F)c2)c2ccccc23)cc1Cl (configuration not stated)	17.9%	–
CO[C@H]1O[C@@H]2O[C@@]3(C)CC[C@@H]4[C@@H](C)CC[C@@H]([C@H]1C)[C@@]24OO3	-2.35%	–
Cc1cccc(-n2ncc(C(=O)N3CCC(C)CC3)c2C2CCN(C(=O)OC(C)(C)C)CC2)c1	29.8%	–
Cc1noc(/C=C/N(C)C)c1S(=O)(=O)N1CCCC(C(=O)Nc2cccc(F)c2)C1 (configuration not stated)	0.96%	–
COc1ccc(C(=O)C2CCCN(C(=O)c3cnsn3)C2)c(C)c1 (configuration not stated)	21.1%	–
CN(C)c1ccc(/C=C/C=C/c2ccnc3ccccc23)cc1	-12.8%	–
COC(=O)c1cc(NC(=O)CCc2c(C)nc3c4c(C)cc(C)nc4nn3c2C)cc(C(=O)OC)c1	11.9%	–
CCOc1ccc(CNC(=O)c2cc(-c3ccc(Cl)s3)nc3ccccc23)cc1	35.6%	–
COc1ccccc1/C=C/C(=O)OCC(=O)NC1CCCCCC1	2.32%	–
O=[N+]([O-])c1cccc(/C([O-])=C(/C(=S)Nc2ccccc2F)[n+]2ccccc2)c1	10.2% [at 57.1 µM]	–
C(=Nc1ccc(/C=C/c2ccnc3ccccc23)cc1)Nc1ccc(/C=C/c2ccnc3ccccc23)cc1	-1.09%	–
COc1ccc(/C=C/C(=O)c2cc(Br)ccc(=O)c2O)cc1	–	35.5 µM (active)
COc1cccc(-c2nc(S(=O)(=O)c3ccc(C)cc3)c(NCc3ccccc3)o2)c1	8.09%	–
Cc1ccccc1N(C(=O)CNC(=O)c1cccs1)C(C(=O)NC1CCCC1)c1ccncc1 (configuration not stated)	14.1%	–
SCc1nc2ccc(Cl)cc2[nH]1	14.2%	–
OC[C@H]1O[C@@H](n2cnc3c(N[C@H]4CC5CCC4C5)ncnc32)[C@H](O)[C@@H]1O (some centres not stated)	5.49%	–
O=C(NCCCN1CCN(c2cccc(Cl)c2)CC1)c1nnc(Cc2ccc(F)cc2Cl)o1	-1.33%	–
Cc1ccccc1CN1CCN(CC(=O)NCc2ccccn2)C1=O	2.68%	–
COc1cc(Cl)c(C)cc1NC(=O)CSc1nnc(-c2ccco2)n1CC(C)C	–	12.6 µM (active)
COc1cc2nc(C#Cc3nc4cc(OC)c(OC)cc4[nH]3)[nH]c2cc1OC	86.5%	–

Compound	activity change, negative = inhibition	Potency
Cc1ccc(C)c(Nc2nnc(-c3ccc(C)c(S(=O)(=O)N4CCCCC4)c3)c3ccccc23)c1	7.25%	–
NNc1cccc(C=Cc2ccccc2)cc1=O	–	17.8 µM (active)
O=C(NC1CC(=O)N(c2ccc(Cl)cc2)C1)C1CCCC1 (configuration not stated)	2.69% [at 57.1 µM]	–
CCOC(=O)c1c(NC(=O)c2cc(CC)on2)sc(C(C)=O)c1C	1.81%	–
Cc1cc(NC(=O)CSc2nc(=O)cc(N)n2-c2ccc(F)cc2)no1	8.12%	–
Cc1ccc(C(=O)CC2(O)C(=O)N(CCc3ccccc3)c3ccc(Br)cc32)cc1 (configuration not stated)	15.4%	–
O=C(COc1ccccc1C(=O)Nc1ccccc1)Nc1cccc(F)c1	21.1%	–
CC1=C(C)CC2C(=O)N(c3cccc4ccccc34)C(=O)C2C1 (configuration not stated)	–	14.1 µM (active)
COc1ccccc1NC(=O)COC(=O)COc1ccccc1F	-14.5%	–
Cc1ccsc1CN(C(=O)c1oc2ccc(Br)cc2c1C)C1CCS(=O)(=O)C1 (configuration not stated)	18.8%	–
O=C(NCCS(=O)(=O)N1CCN(c2ccc(F)cc2)CC1)c1ccccc1Br	15.9% [at 57.1 µM]	–
CCOc1ccc(C2CC(=O)c3c([nH]c(C(=O)OCc4ccccc4)c3C)C2)cc1 (configuration not stated)	23%	–
Cc1ccc(COC(=O)CN2C(=O)NC3(CCCC3)C2=O)cc1	27.7%	–
CCOC(=O)c1nnn(CC(=O)NC(=O)Nc2ccccc2F)c1C(=O)OCC	-3.22%	–
Cc1ccccc1C(=O)Nc1sc2c(c1C(=O)N1CCC(C)CC1)CCCC2	7.89%	–
CCOc1ccc(N2C(=O)CN(c3cccc4ccccc34)C2=S)cc1	14.6% [at 57.1 µM]	–
CCOC(=O)C1CCN(c2csc3ccc(C)cc3c2=O)CC1	-0.301% [at 57.1 µM]	–
Cc1ccc(-n2ncc3c(N4CCC(C(N)=O)CC4)ncnc32)cc1	10.5% [at 57.1 µM]	–
Cc1noc2ncnc(NCc3ccccc3Cl)c12	3.77%	–
COc1ccc(-c2cc(-c3nc(-c4cc(OC)c(OC)c(OC)c4)no3)[nH]n2)c(OC)c1	16.3% [at 57.1 µM]	–
O=C1c2ccccc2C(=O)N1c1ccc(S(=O)(=O)N2CCOCC2)c2ccccc12	5.9%	–
CC1CCCN(Cc2c(O)ccc3c(=O)c(Oc4ccc(C(C)(C)C)cc4)c(C(F)(F)F)oc23)C1 (configuration not stated)	7.62%	–
COc1ccc(OC)c(CNC(=O)c2c3c(nc4ccccc24)C(=O)N(C2CCCCC2)C3)c1	5.43% [at 57.1 µM]	–
C=C1CCN(C(CC(C)C)C(=O)N2CCOCC2)S(=O)(=O)c2ccccc21 (configuration not stated)	-0.716%	–

Compound	activity change, negative = inhibition	Potency
COc1cc(Cl)c(C)cc1NC(=O)CSc1nnc(CN2CCCC2)o1	33.7%	–
CCOc1ccc(-c2ccc(SCC(=O)N3CCOCC3)nn2)cc1	20.2% [at 57.1 µM]	–
CNc1ccc(-c2nc(-c3ccco3)no2)cc1[N+](=O)[O-]	14.9%	–
Cc1cccc(CSc2nc3ccncc3n2CC(=O)N(C)C2CCCCC2)c1	-2.23%	–
COc1cc(-c2cc3n(C)c(C)c(CCC(=O)Nc4ccc(F)cc4)c(=O)n3n2)cc(OC)c1OC	41.7% [at 57.1 µM]	–
Fc1ccc(CSc2nc(NCc3ccccc3)c3ccccc3n2)cc1	17.9% [at 57.1 µM]	–
N#C/C(=C/c1ccc(N2CCOCC2)o1)C(=O)N1CCOCC1	–	50.1 µM (active)
CCC(C)N(c1ccc(/C=C/c2ccnc3ccccc23)cc1)C(C)CC (configuration not stated)	-11.6%	–
COc1ccc(-c2nc(=N)sn2-c2ccccc2)cc1	-21.3%	–
CCc1ccc(N(CC)C(=O)CCn2cnc3onc(-c4ccc(F)cc4)c3c2=O)cc1	9.72%	–
COc1ccc(-c2nc(S(=O)(=O)c3ccccc3)c(N3CCCCC3)o2)cc1	-3.21%	–
Cc1cccc(Oc2c([N+](=O)[O-])c(=O)n(C)c3ccccc23)c1	–	3.16 µM (active)
Cc1ccc(S(=O)(=O)c2cn(Cc3ccccc3)c3cc(N4CCCC4)c(F)cc3c2=O)c(C)c1	32.3%	–
Cc1ccc(C2=C/C(=C\c3cccnc3)C(=O)O2)cc1	31.3%	–
Cc1nnc(SCC(=O)NNC(=O)c2ccc(Cl)cc2)n1CC1CCCO1 (configuration not stated)	14.4% [at 57.1 µM]	–
COc1ccc(N2C(=O)CC(N3CCC(C(N)=O)CC3)C2=O)cc1 (configuration not stated)	–	50.1 µM (active)
COc1cc(OC)c(/C=C/c2ccnc3ccccc23)c(OC)c1	-0.654%	–
O=C(Nc1ccccc1Cl)N1CCC(CN2CCCCC2)CC1	24.2% [at 57.1 µM]	–
CCCOc1ccc(C(=O)Nc2ccc3oc(-c4cccc(Cl)c4Cl)nc3c2)cc1	37.6%	–
O=C(CCS(=O)(=O)c1ccccc1)N(Cc1cccnc1)c1nc2c(F)cccc2s1	–	3.98 µM (active)
Oc1c(C(c2ccc(F)cc2)N2CCN(Cc3ccccc3)CC2)sc2nc(-c3ccco3)nn12 (configuration not stated)	4.01% [at 57.1 µM]	–
